The list shows a part of the results. Values without a mark were called inactive. Activity calls are given as the source filed them.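 The calls were made as follows, unless noted: active = mean inhibition above about 50% in the one-dose retest (limit read from the data); inactive = the rest.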

Inhibition data for 25 compounds are collected here from PubChem BioAssay.

For test [1], the target named is Sentrin-specific protease 8 (Homo sapiens) (UniProt Q96LD8). Kind of test: human SENP8 peptidase blockers, hit retest – biochemical, luminescence, single concentration, confirmation (AID 488912;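 active = mean inhibition across replicates above about 50%, limit read from the data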). The conditions noted are these: Recombinant SENP8, Z-RLRGG-aminoluciferin luminescence, 60 min; at 12.5 µM; active compounds read high.
Test [2] concerns the target Sentrin-specific protease 6 (Homo sapiens) (UniProt Q9GZR1). Kind of test: inhibition of human SENP6 catalytic domain – biochemical, luminescence, single concentration, confirmation (AID 488915). The conditions noted are these: recombinant SENP6, Z-RLRGG-aminoluciferin luminescence; at 12.5 µM; active compounds read high.
Test [3] has as its target Sentrin-specific protease 7 (Homo sapiens) (UniProt Q9BQF6). Kind of test: human SENP7 peptidase blockers, hit retest – biochemical, luminescence, single concentration, confirmation (AID 488917). To be noted: recombinant SENP7, Z-RLRGG-aminoluciferin luminescence, 40 min; at 12.5 µM; active compounds read high.
In another test the target is Caspase-3 (Homo sapiens) (UniProt P42574). Kind of test: human caspase-3 activity blockade, out-of-family – biochemical, single concentration, selectivity assay for SENP inhibitor project, confirmation (AID 488918;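 active = mean inhibition above about 50%, limit read from the data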;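 also: plate controls were enzyme with DMSO for no effect and wells without caspase-3 for full effect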). The conditions noted are these: purified caspase-3, Z-DEVD-aminoluciferin luminescence, 60 min; at 12.5 µM; active compounds read high.
Test [4] is described as follows: Ultra-Glo luciferase signal interference – biochemical, single concentration, SENP8 reaction pre-completed, artefact control for SENP inhibitor project, confirmation (AID 488919;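 active = mean inhibition above about 50% when retested at one dose, limit read from the data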;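 also: plate controls were DMSO wells with completed reaction for no effect and substrate without enzyme for full effect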). The conditions noted are these: Pre-incubated SENP8/Z-RLRGG-aminoluciferin, luciferase luminescence interference; at 12.5 µM; active compounds read high.

Sentrin-specific protease 7 (Homo sapiens), sequence (Q9BQF6 706-1050 limits assumed): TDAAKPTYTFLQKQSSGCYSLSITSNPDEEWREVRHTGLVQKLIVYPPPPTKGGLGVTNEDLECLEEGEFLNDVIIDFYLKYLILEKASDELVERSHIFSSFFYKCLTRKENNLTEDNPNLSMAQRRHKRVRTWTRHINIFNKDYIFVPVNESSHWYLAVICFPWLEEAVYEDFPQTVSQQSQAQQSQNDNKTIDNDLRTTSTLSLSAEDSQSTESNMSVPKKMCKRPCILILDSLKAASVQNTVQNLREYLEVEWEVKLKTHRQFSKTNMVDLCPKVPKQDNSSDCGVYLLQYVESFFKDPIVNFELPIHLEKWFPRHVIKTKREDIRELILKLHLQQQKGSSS
Caspase-3 (Homo sapiens), sequence (P42574 28-227 limits assumed): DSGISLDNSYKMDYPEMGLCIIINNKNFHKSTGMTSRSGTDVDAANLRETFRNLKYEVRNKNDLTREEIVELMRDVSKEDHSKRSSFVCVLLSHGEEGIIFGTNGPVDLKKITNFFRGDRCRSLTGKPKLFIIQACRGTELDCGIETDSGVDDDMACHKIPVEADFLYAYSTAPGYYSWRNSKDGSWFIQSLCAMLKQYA
Sentrin-specific protease 6 (Homo sapiens), sequence (Q9GZR1 628-1112 limits assumed): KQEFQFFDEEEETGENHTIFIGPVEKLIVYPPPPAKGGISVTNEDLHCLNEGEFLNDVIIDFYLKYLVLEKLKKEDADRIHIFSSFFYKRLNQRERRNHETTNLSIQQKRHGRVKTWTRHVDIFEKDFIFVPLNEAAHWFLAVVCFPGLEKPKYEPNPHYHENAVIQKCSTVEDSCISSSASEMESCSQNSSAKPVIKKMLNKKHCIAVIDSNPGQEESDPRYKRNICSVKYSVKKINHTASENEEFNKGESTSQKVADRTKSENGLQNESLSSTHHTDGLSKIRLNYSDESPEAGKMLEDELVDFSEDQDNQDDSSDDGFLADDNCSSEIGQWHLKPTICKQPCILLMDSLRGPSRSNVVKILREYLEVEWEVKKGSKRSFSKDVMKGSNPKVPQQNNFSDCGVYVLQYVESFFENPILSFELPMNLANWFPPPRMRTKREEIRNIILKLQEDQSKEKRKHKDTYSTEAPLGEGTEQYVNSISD
Sentrin-specific protease 8 (Homo sapiens), sequence (Q96LD8 whole entry, looked up, the tested form may be a part): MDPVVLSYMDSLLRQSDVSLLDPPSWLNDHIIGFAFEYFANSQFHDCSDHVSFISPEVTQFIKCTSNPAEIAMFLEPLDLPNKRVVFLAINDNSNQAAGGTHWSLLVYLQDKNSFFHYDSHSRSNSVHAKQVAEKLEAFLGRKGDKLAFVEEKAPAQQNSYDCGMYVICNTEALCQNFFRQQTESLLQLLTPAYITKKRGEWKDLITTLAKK

By inhibition is commonly meant the change of the read-out against control, counted positive when it falls. Take `CCOc1ccc(C(=O)Nc2cccc(SC)c2)cc1`: the inhibition in test [1] is -21.9%; in test [2] it was 80.1% (active); in test [3] it was 96.7% (active); in the test with Caspase-3 (Homo sapiens) it was 76.3% (active); in test [4] it was 85.8% (active).
On to `O=C(Nc1ccc(NC(=O)c2ccco2)c(Cl)c1)c1cccc([N+](=O)[O-])c1`, for which the inhibition was 8.7% in test [1]; 6.1% in test [2]; -6.7% in test [3]; -0.7% in the test with Caspase-3 (Homo sapiens); -0.2% in test [4].
Consider `O=C1/C(=C/c2cccs2)CCc2ccccc21`, for which the inhibition was 98.3% (active) in test [1]; 99.1% (active) in test [2]; 101% (active) in test [3]; 95.8% (active) in the test with Caspase-3 (Homo sapiens); 97.6% (active) in test [4].
With `COc1cccc(OCC(O)CNC(=O)c2oc3c(C)c(C)ccc3c2C)c1` (stereo not given), the inhibition in test [1] is 5.2%; in test [2] it was -1.7%; in test [3] it was -2.1%; in the test with Caspase-3 (Homo sapiens) it was -3.9%; in test [4], -0.9%.
On the same counts, the results for `CSC1=N/C(=C\C=C\c2cccs2)C(=O)S1` are 69.4% (active), 75.6% (active), 85.3% (active), 68.1% (active) and 52.2% (active).
`O=c1c(-c2cccc(Cl)c2)c[nH]n1-c1ccccc1`: the inhibition in test [1] was 63.9% (active); in test [2] it was 61.4% (active); in test [3], 80.8% (active); in the test with Caspase-3 (Homo sapiens), 76.2% (active); in test [4] it was 63.8% (active).
As to `O=C(Nc1cccc2ccccc12)c1onc2c1CCCC2`, the inhibition in test [1] is -4.7%; in test [2], 75% (active); in test [3], 93.2% (active); in the test with Caspase-3 (Homo sapiens), 78.6% (active); in test [4], 81.4% (active).
Take `O=C(Nc1ccccc1C(=O)Nc1ccncc1)c1ccc([N+](=O)[O-])cc1`: the inhibition in test [1] is 47.2%; in test [2], 57.2% (active); in test [3], 85.4% (active); with Caspase-3 (Homo sapiens) it was 65.1% (active); in test [4], 10.6%.
On to `COc1ccccc1OCc1nc2ccccc2s1`, for which the inhibition in test [1] is 96.7% (active); in test [2], 97.3% (active); in test [3] it was 102% (active); with Caspase-3 (Homo sapiens), 96% (active); in test [4], 95.3% (active).
For `COc1ccccc1C(=O)Nc1ccc(NC(=O)c2ccco2)c(C)c1`, the inhibition in test [1] is 45.3%; in test [2], 47.1%; in test [3], 81.2% (active); with Caspase-3 (Homo sapiens), 82.5% (active); in test [4], 58.6% (active).
Consider `COc1cc(C#Cc2ccc3cc(CCCO)oc(=O)c3c2)cc(OC)c1`, for which the inhibition is 56.9% (active) in test [1]; 72.2% (active) in test [2]; 86.6% (active) in test [3]; 42.7% in the test with Caspase-3 (Homo sapiens); 15.2% in test [4].
As for `COc1ccc(/C=N/Nc2ccccc2C(=O)O)cc1`, the inhibition is 97.3% (active) in test [1]; 97.5% (active) in test [2]; 103% (active) in test [3]; 96% (active) with Caspase-3 (Homo sapiens); 97.6% (active) in test [4].
With `C1=C(CCNc2ncnc3c2cnn3-c2ccccc2)CCCC1`, the inhibition was 2% in test [1]; 22% in test [2]; -1.5% in test [3]; 39.5% in the test with Caspase-3 (Homo sapiens); -4.4% in test [4].
On to `O=C(Nc1cccc([N+](=O)[O-])c1)c1ccc2c(c1)OCO2`, for which the inhibition in test [1] was 29.3%; in test [2] it was 38.2%; in test [3] it was 88% (active); with Caspase-3 (Homo sapiens), 65.1% (active); in test [4], 9.5%.
With `Oc1cccc2ccc(/C=C/c3ccc(Br)s3)nc12`, the inhibition in test [1] was 31.2%; in test [2] it was 63.9% (active); in test [3], 52.2% (active); in the test with Caspase-3 (Homo sapiens), 59.9% (active); in test [4], 9.6%.
On the same counts, the results for `Cc1nn2cc(-c3ccc(Cl)cc3)cnc2c1Br` are 17.8%, 15.7%, 30.8%, 28.5% and 9%.
With `Oc1ccc(N=Nc2nccs2)c(O)c1`, the inhibition in test [1] was 82.3% (active); in test [2], 80.3% (active); in test [3] it was 93.9% (active); with Caspase-3 (Homo sapiens) it was 90.8% (active); in test [4], 82.8% (active).
On the same counts, the results for `O=C(Nc1nnc(C2CC2)s1)c1ccccn1` are 49.3%, 49.2%, 82.6% (active), 83.6% (active) and 59.4% (active).
In the case of `Cc1ccc(O)c(CNc2nc3ccccc3n2C)c1`, the inhibition in test [1] is -5%; in test [2], -7.9%; in test [3], 7.6%; in the test with Caspase-3 (Homo sapiens) it was 8.9%; in test [4] it was -0.5%.
For `O=C(ON=C1CCN(S(=O)(=O)c2ccccc2)CC1)c1ccc(Cl)cc1`, the inhibition was 12.5% in test [1]; 15.5% in test [2]; 3.4% in test [3]; 17.7% in the test with Caspase-3 (Homo sapiens); -1.9% in test [4].
In the case of `CCc1noc(C)c1C(=O)Nc1nc2ccc(OC)cc2s1`, the inhibition in test [1] was 45.2%; in test [2] it was 42.8%; in test [3], 78.3% (active); with Caspase-3 (Homo sapiens) it was 58.3% (active); in test [4], 19.6%.
As to `COc1ccc(C(=O)Nc2ccc3c(c2)OCO3)cc1OC`, the inhibition in test [1] was 8.9%; in test [2], 77.3% (active); in test [3], 93.5% (active); with Caspase-3 (Homo sapiens), 91.3% (active); in test [4] it was 77.4% (active).
Turning to `Cc1cc(C(=O)Nc2nnc(C3CC3)s2)c(C)s1`, the inhibition in test [1] was 63.4% (active); in test [2], 80.8% (active); in test [3], 94.1% (active); with Caspase-3 (Homo sapiens), 83.7% (active); in test [4], 16.4%.
For `O=C(COc1ccc2oc3c(c2c1)CCCC3)Nc1ccccn1`, the inhibition in test [1] is 4.9%; in test [2], 12.8%; in test [3] it was 11.9%; with Caspase-3 (Homo sapiens), 24.7%; in test [4] it was 4.6%.
The like results for `Cn1cccc1C(=O)OCC(=O)c1ccc(Br)s1` were, in that order, 78.3% (active), 78.3% (active), 95.5% (active), 77.3% (active) and 54.7% (active).
